Pf growth 96h – inhibits malaria parasite growth, 96 h. Potency, µM (series often up to 28.7 µM), without a hit: at the top dose activity change, negative = inhibition, usual class: inhibitors. hit rate 6.9% among 320,000. P. falciparum luciferase reporter growth, 96 h
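Parasite growth measured via integrated firefly luciferase reporter in P. falciparum. Infected erythrocytes at 2% hematocrit, 0.05% parasitemia final were treated 96 hours at 37 C under 5% CO2, and luminescence was read.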
AMA1 RON2 block – inhibitors of Plasmodium falciparum AMA1-RON2 interaction; hit rate 0.2% among 360,000; Potency, µM (titrated, usually from 58.2 µM), without a hit: at the highest dose activity change, negative = inhibition, most hits filed as inhibitors; AlphaScreen AMA1-biotinylated RON2 peptide binding;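 note: 0% = vehicle wells and -100% = peptide control; nearly all actives have a fitted effect of over 45% in size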
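AMA1 (3D7) with his tag at 25 nM final met compounds first, then biotinylated RON2 peptide at 25 nM; detection used donor plus acceptor beads, 10 µg/mL apiece, read by AlphaScreen after 30 min at room temperature.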
Pf growth 48h – inhibits P. falciparum growth in the first generation, 48 h; hit rate 5.9% among 310,000; Potency, µM (series often up to 28.7 µM), for the others: at the highest dose activity change, negative = inhibition, usual class: inhibitors; AID 504832; P. falciparum luciferase growth in erythrocytes, 48 h
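Read-out is firefly luciferase luminescence from an integrated reporter in P. falciparum, so falling signal marks reduced parasite growth. Infected erythrocytes were at 2% hematocrit and 0.1% parasitemia (final) in Albumax-supplemented RPMI 1640.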
HCV inh – inhibitors of hepatitis C virus infection. hit rate 3.4% among 340,000. Huh7.5.1 HCVcc-Cre infection, luciferase reporter, 44 h. Potency, µM (titrated, usually from 41.8 µM), inactives show at the highest dose activity change, negative = inhibition, actives largely listed as inhibitors. AID 651820
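Seed cells (1,000/well) for 4 h; treat with compound and infect with HCVcc-Cre, moi about 0.5. Incubate 44 h, then detect luciferase activity.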
* = called active by the depositor; ? = inconclusive; . = no result given; [ ] = remark or other dose. Hits are enriched below; roughly 11% of the tested compounds scored in any of these assays. Calls come from the whole dose curve; as a rule, active = well fitted curve in the direction sought with a large enough effect; inconclusive = small, poorly fitted or top-dose-only effect, or another doubt; inactive = no such curve, though single readings can be large; an effect the other way counts as inactive or inconclusive. Unless noted, % is set by controls: 0 for no effect and ±100 for the full control effect; potency is the fitted concentration of half-maximal effect.

SMILES	Pf growth 96h	AMA1 RON2 block	Pf growth 48h	HCV inh
COc1ccc(/C=C/C(=O)Nc2ccccc2)cc1S(=O)(=O)N1CCOCC1	?	-1.3%	?	?
OC(COCC(F)(F)C(F)(F)C(F)(F)C(F)F)Cn1c2ccc(Cl)cc2c2cc(Cl)ccc21 (stereo not given)	0.586µM*	-14.4%	1.04µM*	3.16µM*
O=C(N/N=C/c1cn(-c2cccs2)nc1-c1ccccc1)c1ccccc1Cl	29.7%	-2.8%	-4.4%	11.2µM*
COc1ccc(Cc2nnc(SC)n2-c2ccc(F)cc2)cc1OC	.	-16.8%	.	.
CCCCCC(=O)Nc1ccc(C2C(=O)c3ccccc3C2=O)cc1	?	12.2%	13.1µM*	2.51µM*
O=C(CNC(=S)N(Cc1ccccc1)Cc1ccccc1F)NCCc1ccc(Cl)cc1	?	-22.6%	11.7µM*	-3.7%
O=C(NNc1c(Cl)cc(Cl)cc1Cl)C1CCC1	-29.4%	14.4%	-1.5%	0.7%
COc1ccc2nc(NC(=O)CCn3cccc3)sc2c1	19.8%	-7.8%	55.0%	5.8%
CCOc1cc(NC(=O)C2CC2)c(OCC)cc1NC(=O)c1ccccn1	.	6.4%	14.7µM*	6.3%
CCOC(=O)c1ccccc1NC(=O)c1cc(S(=O)(=O)N2CCOCC2)ccc1F	87.3%	0.2%	-9.5%	-8.1%
CCCCCCn1c(SCC(=O)NC2CCS(=O)(=O)C2)nc2ccccc2c1=O (stereo not given)	.	-3.6%	.	.
COc1cccc(NC(=O)c2cc(-c3ccc(C)o3)nc3ccccc23)c1	-42.0%	-5.5%	?	?
c1cc2c(c(NCc3ccncc3)c1)CCCC2	.	-5.9%	10.4µM*	?
CC(=O)COc1nc2c(c(-c3ccco3)c1C#N)CCc1ccccc1-2	11.7µM*	-28.0%	11.7µM*	11.2µM*
COc1cc(C(=O)NCCC(=O)NC2CCCCC2)cc(OC)c1OC	9.28µM*	-0.3%	-1.1%	16.7%
FC(F)Sc1ccc(NC2=NCCCCC2)cc1	30.3%	11.8%	14.0%	-7.7%
Clc1ccc(-c2n[nH]c3c2CCCC3)cc1	38.5%	12.6%	-8.7%	10µM*
Cc1nnc(-c2ccc(N3CCOCC3)c([N+](=O)[O-])c2)o1	-8.9%	-0.2%	-1.1%	-6.9%
CCCCn1ccnc1C(=O)c1cc(S(=O)(=O)N2CCOCC2)ccc1C	-26.0%	-2.7%	.	11.2µM*
COC(=O)C1=C(c2ccccc2OCc2ccccc2)C[C@@H]2CC[C@H]1N2C(=O)NCCOc1ccccc1Cl	?	-9.1%	5.22µM*	?
O=C(C[n+]1cc(-c2ccc(Cl)c(Cl)c2)n2c1CCC2)N1c2ccccc2Sc2ccccc21	?	2.3%	2.62µM*	7.9%
Nn1c(SCC(=O)Nc2ccccc2F)nnc1C1CCCCC1	22.5%	4.3%	23.9%	16.5%
NC(=O)[C@@H]1CC2(CC(c3cccc(NC(=O)[C@H]4CCC(=O)N4)c3)=NO2)CN1C(=O)COc1ccc(Cl)cc1 (stereo not given in full)	39.3%	19.9%	49.8%	7.9%
CCOc1ccccc1-c1cc(C(=O)Nc2ccc(C(=O)O)cc2)c2ccccc2n1	10.4µM*	15.9%	?	-2.2%
Cc1cccc(N2CCN(C(=O)C3CCC(=O)N(Cc4ccccc4F)C3)CC2)c1C (stereo not given)	10.4µM*	-0.2%	9.28µM*	-12.6%
SMILES	Pf growth 96h	AMA1 RON2 block	Pf growth 48h	HCV inh
O=C1CCCC2=C1C(c1ccc(Br)cc1)c1c([nH]c(=S)[nH]c1=O)N2 (stereo not given)	?	59.8%	-8.4%	1.8%
CN(C)C1(CNC(=O)C2CCN(S(=O)(=O)c3c(Cl)cccc3Cl)CC2)CCCCC1	-7.9%	2.7%	?	-29.6%
CCc1ccccc1NC(=O)/C(=C/c1ccco1)c1ccccc1	1.85µM*	-20.2%	.	?
CSc1ncccc1C(=O)N(C)CC(=O)Nc1cccc(F)c1	23.8%	-0.8%	2.6%	-1.2%
Cc1onc(-c2ccccc2Cl)c1NC(=O)NCc1cccs1	?	0.0%	?	24.4%
O=C(c1ccc2ncsc2c1)N1CCN(c2ccccc2Cl)CC1	27.8%	0.0%	32.2%	7.3%
OCc1cn(-c2ccccc2)nc1-c1ccco1	77.4%	-6.9%	.	-10.8%
FC(F)(F)COc1nc(N/N=C/c2cccnc2)nc(N2CCCCC2c2ccccn2)n1 (stereo not given)	9.28µM*	11.1%	11.7µM*	?
Cc1c(C)n(C)c2ccc(C(=O)NCCCN3CCN(c4ccc(F)cc4)CC3)cc12	13.2%	-29.5%	?	?
CC(=O)C[C@H](O)CC(=O)[C@H]1OC(=O)CCCCCCCc2ccccc21	?	5.3%	77.2%	?
COc1ccc(-c2c[n+](CC(=O)N3c4ccccc4Sc4ccccc43)c3n2CCC3)cc1	1.65µM*	-17.1%	2.62µM*	-4.0%
C=Cn1ccnc1P(=S)(c1ccn(C)c1)c1nccn1C=C	7.38µM*	8.5%	-1.0%	12.2%
CC1=CCC(/C=N\Nc2nnc3c(n2)[nH]c2ccccc23)CC1 (stereo not given)	?	.	68.9%	10.6%
CCOc1ccccc1-c1cc(C(=O)N/N=C/c2ccc3c(c2)OCO3)c2ccccc2n1	.	-9.1%	2.33µM*	-4.3%
CCN(c1cccc(C)c1)S(=O)(=O)c1csc(C(N)=O)c1	8.9%	3.4%	-11.4%[0.00184 µM]	4.0%
COc1cccc2c1Oc1ncccc1N(C(=O)CCC(=O)NCc1ccccc1F)C2	11.7µM*	-1.5%	-13.7%	5.9%
CC1(C)CC(NC(=O)C2CCN(S(=O)(=O)c3ccc(Cl)c(C(F)(F)F)c3)CC2)CC(C)(C)N1	.	-6.2%	.	?
Cc1c(C(=O)N2CCCCC2)c(S(=O)(=O)Nc2ccc(F)cc2F)c(C)n1C	?	4.3%	28.6%	25.2%
COc1cc2[nH]c(=O)n3nc(-c4ccccc4)nc3c2cc1OC	-3.9%	3.3%	?	2.3%
CCOc1ccc(NC(=O)CN2CCC(n3cnc4cc(F)ccc43)CC2)cc1	-14.1%	9.9%	?	-20.0%
CC1(C)CC(=O)C=C(c2ccc(COC(=O)c3cccc(C(F)(F)F)c3)cc2)C1=O	.	-13.7%	.	.
CC(=O)Nc1ccc(S(=O)(=O)NCC(=O)NC(C)c2ccc(S(N)(=O)=O)cc2)cc1 (stereo not given)	?	-9.1%	-12.5%	7.0%
COc1ccc(N=C2C(=Nc3ccc(OC)cc3)N(c3ccc(OC)cc3)C(=S)N2C(=O)c2ccc(OC)cc2)cc1	24.7%	16.2%	?	-17.0%
NC(=O)CC(NC(=O)c1ccccc1)c1ccc(NCCc2ccc(Cl)cc2)c([N+](=O)[O-])c1 (stereo not given)	?	-9.5%	13.1µM*	?
Cc1ccsc1/C=N/NC(=O)c1cc(-c2ccncc2)nc2ccccc12	?	-1.3%[11.6 µM]	?	?
COc1ccc(N2CCN(CCNC(=O)c3c(C)cc(=O)oc3C)CC2)cc1	?	-12.6%	11.7µM*	-2.1%
COc1ccc(C(C(=O)NCc2ccccc2)N(C(=O)c2snc(C(N)=O)c2N)C2CCCC2)cc1 (stereo not given)	66.8%	-2.7%	14.7µM*	-7.9%

Source: PubChem
